Consider 102 compounds from ChEMBL document CHEMBL3988442, “University of Dundee, Small-Polar-MMV Screening Library” (2021).

In all, about 48,000 compounds went through this assay and about 13,000 (27%) showed an effect of 50% or more. Some of the results follow.

The subject of the test is Wolbachia pipientis. As to the kind of experiment: Anti-Wolbachia Cell-Based Screen. In kind it is functional. Details: scale not given: in the data most compounds retested in dose-response had high values. The note with it: 5 µM.
With `COc1cccc(OC)c1C(=O)N1CCN(c2ccccc2F)CC1`, the “Percent Effect” value worked out at -1.098%.
The value for `O=C(c1coc(COc2cccc3cnccc23)n1)N1CCCCCC1` was 5.374%; that for `CSCCN1CCC(NC(=O)OC(C)(C)C)CC1` was -0.645%; that for `O=C(CCNC(=O)NC1CCN(C2CC2)CC1)NCc1ccccc1` was -15.75%.
For `Cc1ccc2c(C)c(C(=O)NCCc3csc(N)n3)oc2c1`, the “Percent Effect” value amounted to 32.42%.
Take `CCOCC(=O)N1CCC2(CC1)CN(Cc1cccnc1)C(=O)CO2`: the “Percent Effect” value is given as 106.9%.
The value for `Cc1ccc(F)c2c1N(C(=O)c1cn(CC(=O)N(C)C)nn1)CCC2` was 115.7%.
The figure for `Cc1nc(CNC(C)c2ccc(S(=O)(=O)N(C)C)cc2)no1` (configuration not stated) is -3.104%; for `CN(Cc1csc(-c2cccs2)n1)C(=O)CN1CCOC1=O` it is 19.54%; for `CC(=O)N[C@@H]1CN(C(=O)c2ccncc2)C[C@H]1c1ccc(C)cc1` it is -2.552%.
Consider `CN(C)C(=O)CCN1CC(c2ccccc2)(c2ccccc2)CCC1=O`, for which the “Percent Effect” value turned out to be -7.363%.
In the case of `Cc1ncsc1CN1C[C@@H]2COC[C@]2(C(=O)NC2CC(F)(F)C2)C1.O=C(O)C(F)(F)F`, the “Percent Effect” value was 20.27%.
The figure for `COCCN1CCC2(C1)c1ccccc1S(=O)(=O)N2Cc1ccccc1.O=C(O)C(F)(F)F` (configuration not stated) is 6.934%; for `Cc1cnc(N2CCC3(CCC(C(=O)NC(C)C)OC3)CC2)nc1` (configuration not stated) it is -9.523%.
For the compound `CC(C)c1nc(C2CCCN(C(=O)c3ccc4[nH]cnc4c3)C2)no1` (configuration not stated), the “Percent Effect” value is 1.919%.
The figure for `CN1CCC(N(CCc2ccccc2)Cc2noc(C3CC3)n2)CC1` is 8.424%; for `OC[C@@H](O)CN(CCC(F)(F)F)c1ncc(Cl)cn1` it is -0.8071%.
Consider `O=C(c1ccc(C2CCCN2)s1)N1CC=CC1` (configuration not stated), for which the “Percent Effect” value is given as 0.32%.
As for `CC(C)c1cc(C(=O)N(C)Cc2cccc3ncccc23)n(C)n1`, the “Percent Effect” value was -7.2%.
`O=C([C@H]1C[C@H]2[C@H](CCN2Cc2cccs2)O1)N1CCOCC1`: the “Percent Effect” value stood at 91.43%.
Regarding `CC(=O)c1ccc(Cl)c(Cl)c1OCC(=O)NCC(F)(F)F`, the “Percent Effect” value is -11.44%.
Turning to `COc1ccc(CCN2CCOC(Cn3nc(C)nc3C)C2)cc1` (configuration not stated), the “Percent Effect” value is listed as 6.569%.
The value for `CC(=O)Nc1ccc(CNC(=O)CNCc2sc(C)nc2C)cc1` was -27.38%.
As for `CC(O)CN1CCN(Cc2coc(-c3ccc(Cl)cc3)n2)CC1` (configuration not stated), the “Percent Effect” value is listed as 105.9%.
Take `CCS(=O)(=O)N1CCC2(CN(Cc3ccc(C)o3)C2)C1`: the “Percent Effect” value is listed as -24.8%.
The figure for `CCN1C[C@H]2CCN(C(=O)NC3CCCC3)CC[C@H]2S1(=O)=O` is 7.84%.
The figure for `CN1CCN(C(=O)N2CCC3(CCCN(C4CCOCC4)C3=O)C2)CC1` (configuration not stated) is 106.4%.
The value for `CN(CC(F)(F)F)C(=O)CNC(=O)N1CCCC(C(F)(F)F)C1` (configuration not stated) was 92.98%; that for `COCC(=O)N1CCC2(CC1)COCCN2CCN(C)C.O=C(O)C(F)(F)F.O=C(O)C(F)(F)F` was -13.01%; that for `C[C@@H]1CN(C(=O)CCCN2CCCC2)CC[C@@]1(O)C1CCOCC1` was -4.515%.
For `Cl.Cl.NCC(=O)N1CCCC(c2ccnc(Nc3cnccn3)n2)C1` (configuration not stated), the “Percent Effect” value was 138.9%.
For the compound `Cc1nn(C)c(C)c1C1COCCN1C(=O)c1cnc(N)c(Cl)c1` (configuration not stated), the “Percent Effect” value is recorded as 1.304%.
The figure for `COc1ccc(C2CCCN2C(=O)c2csc(NC(C)=O)n2)cc1` (configuration not stated) is -0.5039%; for `Cc1nn(C)cc1CN(C)c1nccc(-c2cn(C)nc2C)n1` it is -19.87%; for `Cc1cc(C[C@@H]2COC[C@H]2NCc2ccc(Br)s2)on1.O=C(O)CC(O)(CC(=O)O)C(=O)O` it is -4.105%.
`Cc1cc(C)n(CC2CCCN2C(=O)c2ccc(NC3CC3)nc2)n1` (configuration not stated): the “Percent Effect” value turned out to be 104.7%.
`Cc1cn[nH]c1C1COCCN1C(=O)c1ccc2c(c1)CCCC2` (configuration not stated): the “Percent Effect” value is recorded as 108.4%.
For the compound `COC(=O)NCC(=O)NCC(C)(C)c1cccc(C(F)(F)F)c1`, the “Percent Effect” value was -0.4386%.
For the compound `CC(=O)N[C@H]1CCN(c2nc(C)nc3c2c(C)nn3C)C1`, the “Percent Effect” value came to -0.02014%.
Turning to `CN(Cc1ncnn1C)C(=O)Nc1ccc(OC(F)F)cc1`, the “Percent Effect” value is on record as -14.3%.
Consider `Cc1ccn(-c2cncc(C(N)=O)c2)n1`, for which the “Percent Effect” value was -45.7%.
`CC(NCc1cnc(C2CCC2)s1)c1cccc(-n2cccn2)c1` (configuration not stated): the “Percent Effect” value is listed as -14.57%.
As for `CN(C)C(=O)COCC1CN(C2CCC2)Cc2ncn(C)c21.O=C(O)C(F)(F)F.O=C(O)C(F)(F)F` (configuration not stated), the “Percent Effect” value was found to be 85.57%.
As to `COc1ccccc1-c1ncc(CN2CCCC(CCC(N)=O)C2)s1` (configuration not stated), the “Percent Effect” value is on record as 16.75%.
Turning to `Cc1nc(C(=O)N2CCN(c3ncccn3)[C@@H]3CS(=O)(=O)C[C@@H]32)cs1`, the “Percent Effect” value is recorded as -1.503%.
With `CCc1nnc2n1CCN(C(=O)c1cc3ccc(C)cc3[nH]1)C2`, the “Percent Effect” value was determined as 95.03%.
The value for `CN(Cc1cnn(C)c1)CC1CCCN1c1cccnn1` (configuration not stated) was 108.8%.
On to `CN(CCCc1n[nH]c(N)c1C#N)C(=O)NC1CC1`, for which the “Percent Effect” value is 0.449%.
Consider `O=C(CCc1ccccc1)NCC1CCN(Cc2cccs2)CC1`, for which the “Percent Effect” value is recorded as 102.9%.
With `CC(C)N1c2sc(-c3ccccc3)nc2CC1C(=O)NCCCO` (configuration not stated), the “Percent Effect” value was found to be 3.342%.
Turning to `O=c1cc(CN2CCCC(CCc3c(F)cccc3F)C2)[nH]c(=O)[nH]1` (configuration not stated), the “Percent Effect” value is given as -9.358%.
The figure for `Cc1nc2sccn2c1C(=O)N1CCc2c(nc(N)[nH]c2=O)C1` is -0.7078%; for `Cc1cc(CSCc2cc(C)on2)on1` it is -0.9382%; for `Cn1nc(C(C)(C)C)cc1NC(=O)CSc1nnc[nH]1` it is -11.13%.
The figure for `CNC(=O)[C@@H]1COC[C@H]2CN(C(=O)c3ccc(C)c(C)c3)C[C@H]21` is -0.6496%; for `O=C(Cc1ccccc1O)NC1CCCN(c2ccccc2F)C1=O` (configuration not stated) it is 90.3%; for `COC(=O)CSc1nnc(CCNC(=O)OC(C)(C)C)o1` it is 120.8%.
Consider `CC(C)c1ncc(C(=O)N2CCOCC2CC(=O)c2ccco2)s1` (configuration not stated), for which the “Percent Effect” value came to 131.2%.
As to `COCCCNC(=O)CN(C)C(=O)c1cc(C)ccc1N(C)C(C)C`, the “Percent Effect” value was determined as -2.233%.
Turning to `CCOCCn1c(=O)[nH]c2cc(C(=O)N(C)Cc3cnn(C)c3)ccc21`, the “Percent Effect” value was 6.487%.
Regarding `CC(NC(=O)NCc1ccoc1)c1ccc2c(c1)CCC(=O)N2` (configuration not stated), the “Percent Effect” value was -4.231%.
For the compound `C=C(C)CN(CC)Cc1nc(C(C)(C)C)no1`, the “Percent Effect” value came to 1.625%.
The value for `Cc1ccccc1CSc1nc(N)cc(N2C[C@H](O)[C@@H](N(C)C)C2)n1` was -0.3306%; that for `CC(C)[C@@H]1CN(C(=O)CN(C)Cc2ccccc2)C[C@H]1C(=O)O` was -19.29%; that for `Fc1cnc(N2CC[C@@H](N3CCOCC3)[C@@H]2Cc2ccncc2)nc1.O=C(O)C(F)(F)F.O=C(O)C(F)(F)F` was -1.872%.
The value for `CC(c1nc(C2CC2)no1)N(C)Cc1ccc(Cl)cc1` (configuration not stated) was -4.386%; that for `Cc1nc[nH]c1C(=O)N1CCCC2(CN(C)C(=O)O2)C1` (configuration not stated) was -29.59%; that for `Cc1cc(C2CCCN(CCCS(N)(=O)=O)C2)n[nH]1` (configuration not stated) was 116%.
`CC(C)OCCC(=O)N(C)CCCc1cc(-c2ccccc2)no1`: the “Percent Effect” value is given as 2.535%.
The value for `CC(C)CC(=O)Nc1c(-c2ccc(F)cc2)ncn1C` was 20.71%; that for `Cc1ccc(OCCNC(=O)C2CCOCC2)c(C)c1` was -7.551%.
As for `O=C(c1c[nH]c(=O)c(Cl)c1)N1CCc2ccccc2C1`, the “Percent Effect” value came out at 10.27%.
For `CO[C@H]1COCCN(C(=O)c2ccc(F)cc2)C1`, the “Percent Effect” value was 0.8542%.
In the case of `Cc1cc(C(=O)N2C[C@H]3CC[C@@H]2CN(Cc2ccccn2)C3)nc(C)n1`, the “Percent Effect” value is reported as -8.906%.
`O=C(NCC(F)(F)F)C1CN(C(=O)c2cnccn2)C1`: the “Percent Effect” value came out at -11.97%.
As for `Cc1oc(NC(=O)C(C)N2CCN(C(C)(C)CO)CC2)c(C#N)c1C` (configuration not stated), the “Percent Effect” value is given as -7.519%.
Consider `CN1CCS(=O)(=O)[C@@H]2CCN(C(=O)c3ccccc3)CC[C@@H]21.O=C(O)C(F)(F)F`, for which the “Percent Effect” value came out at -7.841%.
As for `Cc1cccc(N2N=C(C(=O)NC(C)Cc3ccco3)CCC2=O)c1` (configuration not stated), the “Percent Effect” value turned out to be 19.33%.
As for `CCOc1cc(C(=O)NS(C)(=O)=O)cc(-c2ccccc2)c1OC`, the “Percent Effect” value is reported as 4.998%.
On to `Cc1occc1C(=O)N1CCC2(CCN(Cc3nccs3)CC2)C1`, for which the “Percent Effect” value was 13.46%.
The figure for `CN(C)CCN(Cc1ccc(Cl)cc1)C(=O)c1ccncc1` is -4.798%.
On to `CCC1=NN2C(=N)/C(=C\c3cccn3-c3ccc(Cl)cc3)C(=O)N=C2S1`, for which the “Percent Effect” value is 96.44%.
The figure for `Cc1nnc(CN(Cc2ccc3c(c2)OCO3)C2CCCCC2)o1` is 129.8%; for `Cn1cc(C(=O)N2CCCC(Cc3cnccn3)C2)cn1` (configuration not stated) it is 110.5%.
Take `Cc1cc(O)nc(C2CCCN(CCO)C2)n1` (configuration not stated): the “Percent Effect” value was found to be 175.9%.
Regarding `CC(C)c1cnc(CN(C)C2CCN(CCn3cc(C#N)cn3)C2)o1` (configuration not stated), the “Percent Effect” value is on record as 95.34%.
For the compound `CC(CCc1ccccc1)NC(=O)CN1CCOCC1` (configuration not stated), the “Percent Effect” value is -21.53%.
On to `O=C1CCCCN1Cc1cccc(NC(=O)N2CCSCC2)c1`, for which the “Percent Effect” value is listed as 7.58%.
Regarding `CN(C)C(=O)CN1CCN(Cc2coc(-c3cccc(F)c3)n2)CC1`, the “Percent Effect” value is on record as 102.1%.
The figure for `COc1cccc(CN2CCN(C(=O)Nc3nc(C)ns3)CC2=O)c1` is -7.215%; for `Nc1ncncc1-c1noc([C@@H]2CCCN2Cc2cccnc2)n1` it is -7.414%.
As for `OCC1CCCCN1c1ccc(-c2nc(-c3ccccc3F)no2)cn1` (configuration not stated), the “Percent Effect” value amounted to 1.745%.
Regarding `Cn1ccc2c(-c3ccc(NCCO)nn3)ccnc21`, the “Percent Effect” value was 2.598%.
`CCS(=O)(=O)c1ncc(CN(C)Cc2cccc(OC)c2)n1CCOC`: the “Percent Effect” value is given as -4.749%.
Take `O=C1NCC(C(=O)N(Cc2ccc(C(F)(F)F)cc2)C2CC2)N1` (configuration not stated): the “Percent Effect” value is listed as -7.127%.
Take `CC1CN(C)CCN1C(=O)c1cnc2onc(CC(C)(C)C)c2c1` (configuration not stated): the “Percent Effect” value was 4.024%.
Turning to `COc1ccc(CCNC(=O)C2CC2)c(Cl)c1`, the “Percent Effect” value is -15.6%.
The value for `CN1CCC(C(=O)N2CCC(=Cc3cccc(F)c3)CC2)CC1=O` (configuration not stated) was -1.128%; that for `Clc1ccccc1C1CN(CCc2ccncc2)CCO1` (configuration not stated) was 118%.
Take `COCC(=O)NCc1cc2n(n1)CCCN(CCCC1CCCC1)C2`: the “Percent Effect” value came out at 3.539%.
Regarding `CNC(=O)[C@@]12CCC3(CCN(S(C)(=O)=O)CC3)[C@@H]1CN(C(C)=O)C2`, the “Percent Effect” value worked out at 110.1%.
As for `Cc1cc(C(=O)N[C@H]2CC[C@@]3(CCC(=O)N3C)CC2)no1`, the “Percent Effect” value stood at -27.57%.
